# Screening results from PubChem BioAssay.
# HT1080 IDH1KD tx: toxicity to HT-1080 IDH1 knockdown cells (counter line); 360,000 tested, 2% active; HT-1080 IDH1 knockdown viability, ATP luminescence, 48 h; Potency, µM (doses to about 46.1 µM), for the others: at the highest dose activity, negative = toxicity, actives largely listed as cytotoxic; AID 686971;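 further: potency means the concentration at half of the fitted maximal effect; 0% = DMSO wells and -100% = cell-free medium wells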
#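 Using the IDH1-knockdown HT-1080 line run in the same batch and compound series as the NT line, viability after 48 h at 37 °C was determined by CellTiter-Glo luminescence and expressed as % activity.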
# IL-1B inflam inh: inflammasome signaling inhibition, IL-1 beta readout; THP-1 LPS/ATP IL-1B secretion, AlphaLISA, 16 h; active compounds read low; activity change, % at 57.5 µM; 360,000 tested, 4.7% active; in the data active means activity change below about -50%; inconclusive means mostly about -30% to -49%
#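 Secreted IL-1B measured by AlphaLISA bead assay after 16 h compound exposure of THP-1 cells; compounds (final up to 57.5 uM) added 1 h before LPS (250 ng/mL) and ATP (1.25 mM) stimulation; lower signal means less secretion.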
# DT40 TDP1 CPT: DT40-hTDP1 cell growth loss with CPT; chicken DT40 Tdp1-/-;hTDP1 cells + 20 nM CPT, ATP luminescence, 48 h; 420,000 tested, 12% active; Potency, µM (series often up to 46.2 µM), for the others: top-dose activity change, negative = growth inhibition, actives largely listed as inhibitors; further: potency means the concentration at half of the fitted maximal effect; nearly all actives have a fitted effect of over 55% in size
#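 Chicken DT40 Tdp1-/- cells stably complemented with human TDP1 were seeded at 400 cells/well in medium containing 20 nM camptothecin, exposed to pin-transferred compounds, and grown at 37 °C for at least 48 hr. Viability was read as ATP luminescence.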
# TDP1 cell noCPT: qHTS for Inhibitors of human tyrosyl-DNA phosphodiesterase 1 (TDP1): qHTS in cells in absence of CPT. Potency, µM (doses to about 46.2 µM), without a hit: top-dose activity change, negative = growth inhibition, hits mostly inhibitors. 420,000 tested, 15% active. DT40 Tdp1-/- hTDP1 cells, no CPT, ATP luminescence, 48 h; further: potency means the concentration at half of the fitted maximal effect; nearly all actives have a fitted effect of over 55% in size
#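 Growth of hTDP1-complemented DT40 Tdp1-knockout cells is measured by ATP luminescence after at least 48 hr compound exposure at 37 °C, with DMSO substituting for the 20 nM CPT used in the parallel screen.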
# HT1080-NT tox: kills 2HG-producing HT-1080-NT fibrosarcoma cells | HT-1080-NT fibrosarcoma viability, CellTiter-Glo ATP luminescence, 48 h | 360,000 tested, 1.6% active | Potency, µM (doses to about 46.1 µM), for the others: at the highest dose activity, negative = less viability, usual class: cytotoxic;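 further: NT is the 2HG producing partner of a matched IDH1 knockdown line; potency means the concentration at half of the fitted maximal effect; 0% = DMSO-treated cells and -100% = media-only wells without cells; nearly all actives have a fitted effect of over 55% in size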
#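 HT-1080-NT fibrosarcoma cells (2HG-overproducing), 750 cells/well in RPMI with 5% FBS, dosed after 2 h and incubated 48 h at 37C. CellTiter-Glo luminescence normalized to DMSO and no-cell wells; concentration-response curves fitted and classed.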
# Active calls of the source: *; ? = inconclusive; · = no result given; [ ] = another dose, or the depositor's remark. The list is not random: actives were taken first. Their share in the collection is about 19%. Unless noted, the call rests on the fitted dose curve; in most records, active means well fitted curve in the direction sought with a large enough effect; inconclusive means small, poorly fitted or top-dose-only effect, or another doubt; inactive means no such curve, though single readings can be large; an effect the other way counts as inactive or inconclusive. Unless noted, on the % scale 0 is the no-effect control and ±100 the full control effect.
SMILES,HT1080 IDH1KD tx,IL-1B inflam inh,DT40 TDP1 CPT,TDP1 cell noCPT,HT1080-NT tox
C#CCN(C[C@@H]1[C@@H](OC(=O)Nc2cccs2)[C@@H](OC(=O)Nc2cccs2)Cn2c(=O)ccc(=O)n21)S(=O)(=O)c1ccc(C)cc1,16µM*,-107*,2.9µM*,3.3µM*,18µM*
CCOc1ccc(NC(=O)C2CCN(C(=O)N3CC(C)Oc4ccc(Cl)cc43)CC2)cc1 (stereo unspecified),·,·,23µM*,15µM*,·
COc1ccc(CNC(=O)CSc2cc(=O)n(C)c3ccccc23)cc1,26%,-23,?,16µM*,16%
O=[N+]([O-])c1ccc(Cl)cc1NCc1cccnc1,?,-9,7%,3%,-22%
COc1ccc(NC(=O)CSc2nc3ccccc3nc2N2CCCC2)c(OC)c1,3%,7,?,?,-1%
O=C(Nc1ccn(CCCN2CCN(Cc3ccc(F)cc3)CC2)c(=O)n1)OCc1ccccc1,-13%,-10,21µM*,15µM*,-14%
CC1CCCCN1Cc1c(O)ccc2c(=O)c(-c3ccc(Cl)cc3)coc12 (stereo unspecified),-5%,?,7.3µM*,18µM*,1%
COC(=O)C1=C(C)OC(N)=C(C#N)C1c1cccnc1 (stereo unspecified),10%,5,21µM*,?,10%
O=C(Nc1nnc(S(=O)(=O)N2CCCc3ccccc32)s1)c1ccc(Cl)cc1,·,·,?,18µM*,·
CCCn1c(SCC(=O)Nc2cc(C)on2)nc2c1c(=O)n(C)c(=O)n2C,-11%,10,-27%,-32%,14%
CN(C)c1ccc(N=Nc2ccc(/C=C/c3ccnc4ccccc34)cc2)cc1,·,·,?,18µM*,·
COCCNc1nc2c(c(=O)n(Cc3ccc(OC)cc3)c(=O)n2C)n1C,3%,46,-6%,-3%,5%
COC(=O)c1c(N2C(=O)CC(Sc3ccccc3C(=O)O)C2=O)sc2c1CCCC2 (stereo unspecified),18%,13,?,7.3µM*,7%
O=C(O)CNC(=O)c1ccc(OC(F)F)cc1,-5%[9.24 µM],7,-23%,-16%,10%
c1ccc(-n2c(SCC3CCCCO3)nnc2-c2cccs2)cc1 (stereo unspecified),-7%,-11,18µM*,?,-11%
Cc1ccc(CN=C(N)Nc2nc(C)cc(C)n2)cc1,7.3µM*,-52*,6.5µM*,3.3µM*,7.3µM*
CN(Cc1ccccc1)c1ccc(/C=C/c2nc3ccccc3s2)cc1,·,·,0.32µM*,0.1µM*,·
CCCc1nc2c(C)cc(Br)cn2c1Cc1ccccc1,?,74,?,?,?
O=C(c1c[nH]c2ccccc2c1=O)N1CCCCCC1,16%,-3,1%,-24%,13%
CCN(CC)CCNc1ccc(CO)c2oc3ccccc3c(=O)c12,-17%,-55*,8.2µM*,8.2µM*,?
Cc1ccc2c(c1)-c1nc(-c3ccc4c(c3)NC(=O)CO4)cc(-c3ccc(F)cc3)c1CO2,·,·,5.8µM*,4.6µM*,·
O=C(NC(c1ccc(Cl)cc1)c1cnccn1)C1CCN(Cc2ccc(Oc3ccccc3)cc2)CC1 (stereo unspecified),16µM*,·,15µM*,16µM*,?
CCOC(=O)C1=C(COC(=O)Cc2ccc(Br)cc2)NC(=O)NC1C (stereo unspecified),7%,-11,-13%,?,3%
CC1CCN(C(=O)CNC(=O)CNS(=O)(=O)c2ccccc2)CC1,-1%,6,-14%,-14%,-1%
Cc1oc2cc3oc(=O)c(CCC(=O)N(C)CC(=O)O)c(C)c3cc2c1C,4%,-5,14%,1%,9%
SMILES,HT1080 IDH1KD tx,IL-1B inflam inh,DT40 TDP1 CPT,TDP1 cell noCPT,HT1080-NT tox
Cc1ccc(CCNC(=O)c2cc3sccc3n2Cc2ccc(Cl)cc2)cc1,·,·,-16%,-8%,·
CC#Cc1cc2c(cc1O)CCC1C2CCC2(C)C(O)CCC12 (stereo unspecified),?,0,2.9µM*,2.3µM*,8.2µM*
CCCCNC(=O)c1nc(-c2cccs2)oc1-c1ccc(Cl)cc1,27%,-5,?,15µM*,25%
O=C(N(Cc1ccccc1)c1ccccn1)C12CC3CC(CC(C3)C1)C2,-14%,-24,26µM*,16µM*,-16%
COc1ccccc1OCCCn1cc(C#N)c2ccccc21,0%,-20,-22%,?,0%
O=C(NCc1ccccn1)C12CC3CC(CC(C3)C1)C2,1%,-4,16%,?,20%
CC(=O)NCc1ccc(C(=O)CCl)s1,?,-17,0.52µM*,1.2µM*,?
CC(C)(Cc1cc(CC(C)(C)C(=O)O)cc(C(C)(C)C)c1)C(=O)O,0%,43,-3%,2%,-13%
CCOCCCNC(=O)c1ccc2c(=O)n(CCc3ccc(OC)c(OC)c3)c(=O)[nH]c2c1,·,·,6.5µM*,4.1µM*,·
COc1ccc(C(=O)NCC(=O)OCC(=O)Nc2ccc(C)c(S(=O)(=O)N(C)C)c2)cc1OC,14%,0,11%,-5%,-2%
CCCCNC(=O)C1(C)CCN1Cc1cccc2c(OC)cc(C(=O)OCC)cc12 (stereo unspecified),?,?,?,13µM*,?
CCC1(C2CCN(C(=O)c3ccc(C)cc3C)CC2)NC(=O)N(CCc2scnc2C)C1=O (stereo unspecified),·,·,-5%[9.04 µM],-19%,·
COc1cccc(-c2ccc3ncnc(NC4CC4)c3c2)c1,·,·,16µM*,12µM*,·
Cc1ccc(C(=O)O/N=C(\N)c2ccccn2)c(C)c1,15µM*,?,?,-24%,16µM*
CN(C)Cc1ccccc1-c1cncnc1Nc1ccc(F)cc1,·,·,-17%,-10%,·
CCOc1ccc(CCN2C(=O)C(=O)N([C@@H](Cc3ccccc3)CN3CCC[C@H]3CN3C(=O)C(=O)NC[C@@H]3Cc3ccc(O)cc3)C[C@@H]2CC(C)C)cc1,?,-14,?,?,?
S=c1[nH]cc(-c2ccccc2)n1-c1ccccc1Cl,-1%,-10,?,?,7%
CCOC(=O)c1cc(OC)c2cccc(CN3CCCC(C)(C(=O)NCCOC)C3)c2c1 (stereo unspecified),?,0,9.2µM*,6.5µM*,-8%
C=CCOc1cccc(CNCCCN2CCOCC2)c1,-3%,-2,34%,-20%,-11%
O=C(NCC1Cc2cccc(-c3ncccn3)c2O1)c1cccc(-c2ccccc2F)c1 (stereo unspecified),·,·,-10%[9.04 µM],?,·
N#CC1C(=O)NC(=O)CC12CCCCC2 (stereo unspecified),3%,-4,24%,3%,0%
COCCCNC(=O)Cn1nc(N2CCN(c3ccccc3)CC2)ccc1=O,·,·,1%,-1%,·
